In PubChem BioAssay (NCI):
The panel holds about 83,000 compounds, 20% with a hit somewhere; the sample as a whole holds those more often.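 Testing used 96-well plates and a 48-hour single-concentration exposure. Example: -40 means 40% of the starting cells died.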 A number with no mark means an inactive call. Activity calls are given as the source filed them.

What follows are compounds tested on NCI-H23 lung (assay: NCI-60 one-dose screen, 48 h (100 = growth as untreated, 0 = no growth, -100 = all killed)). Conditions: 10 µM unless noted.
Method: Growth inhibition of the NCI-H23 human Non-Small Cell Lung tumor cell line is measured as a screen for anti-cancer activity. Cells are grown in 96 well plates and exposed to the test compound for 48 hours. Compounds are tested at a single concentration, which is 10^-5 M for most compounds. The reported endpoint is percent growth (GI% or GIPRCNT), where numbers from 0 - 100% represent growth inhibition, and numbers from -100% - 0 represent cell death. For example, a value of 40 represents 60% growth inhibition. A value of 0 means no net growth occurred over the course of the experiment. A value of -40 indicates 40% of cells at the beginning of the experiment died by the end of the experiment. A value of -100 means all cells are dead at the end of the experiment.
NCI-60 Human Tumor Cell Lines Screen was performed using the standard one-dose NCI protocol, which is described in more detail at https://dtp.cancer.gov/discovery_development/nci-60/default.htm.
Compounds with GIPRCNT values below 10 were considered active. Activity score was based on GIPRCNT using the following formula: […]
Score is 0 for GIPRCNT values of 100 or above, 50 for GIPRCNT values of 0, and 100 for GIPRCNT values of -100.

Structure (SMILES) | growth
CN(Cc1cnc2nc(N)nc(N)c2n1)c1ccc(C(=O)N[C@@H](CCc2nn[nH]n2)c2nn[nH]n2)cc1 | 40.8%
COc1cc(/C=N/n2c(CN3CCOCC3)nc3ccccc3c2=O)cc(OC)c1OC | 98.9%
COc1cccc(-c2nc3sccn3c2-c2ccnc(NCCNS(=O)(=O)c3ccc(C(F)(F)F)cc3)c2)c1 | 53.7%
O=C1Nc2ccc(F)cc2C12Nc1cc(Cl)ccc1S2 (stereo not given) | 80.1%
COc1ccc2c(c1)C(=O)/C(=C/c1ccc(OCC(=O)Nc3nccs3)cc1)O2 | 2.06% (active)
CC(=O)c1nc(Nc2ccc(C)cc2)sc1C | 90.9%
COc1ccc(-c2nc(SCCC(C)C)nc(N/N=C\c3cccc(Cl)c3)c2C#N)cc1 | 82.6%
Cc1ccc(CCC(=O)Nc2ncc(Cc3cc(Cl)ccc3Cl)s2)o1 | 31.9%
CC1=CN2C(=O)C3C4=C(CCCC4)SC3N=C2CN1c1c(C)cccc1C (stereo not given) | 91.1%
c1coc(-c2c3ccc(=[N+]4CCCCC4)cc-3oc3cc(N4CCCCC4)ccc23)c1 | -84.6% (active)
O=C1Nc2ccccc2/C1=C/c1cn(C(=O)c2ccc(Cl)cc2)c2ccccc12 | 90.8%
Cc1cc(NCc2cc(Nc3ccnc4cc(Cl)ccc34)ccc2F)nc(N2CCN(C)CC2)n1 | 39.3%
COc1ccc(C(=O)Nn2c(NCC(=O)N3c4ccccc4Sc4ccccc43)nnc2-c2ccc(O)cc2)cc1 | 94.4%
O=S(=O)(NCCCNc1cc(-c2c(-c3cccc(O)c3)nc3sccn23)ccn1)c1cccc(Cl)c1 | 49.1%
C[C@H]1[C@H]2[C@H]3CC[C@@H]4[C@@]5(C)C/C(=C/c6ccco6)C(=O)C(C)(C)[C@@H]5CC[C@@]4(C)[C@]3(C)CC[C@]23CO[C@]1(C)[C@@H](C(=O)/C=C\c1ccco1)C3 | 99.6%
CCN1CCN(c2cc(C)nc(NCc3cc(Nc4ccnc5cc(Cl)ccc45)ccc3F)n2)CC1 | 56%
COc1ccc(-c2[nH]c(=S)n(C(CC3(C)NCC(=O)N3n3c(-c4ccccc4)cc(C)nc3=S)c3ccc(OC)cc3)c(=O)c2Br)cc1 (stereo not given) | 70.8%
Cc1nn(-c2ccccc2)c(Oc2ccc(Cl)cc2)c1/C=N\N=c1/sc2ccccc2n1C | 88.9%
COc1ccc(Nc2nnc(SCc3ccccc3F)s2)cc1 | 95.7%
COc1ccc(C(=O)/C=C/c2c(C(F)(F)F)nc3sccn23)cc1OC | 22.7%

Structure (SMILES) | growth
CC(C)C(NC(=O)C1(NC(=O)OCc2ccccc2)CCCC1)C(=O)O (stereo not given) | 99.6%
O=C(Nc1ccccc1-c1nc2ccccc2c(=O)[nH]1)c1cc2ccccc2[nH]1 | 82.4%
NS(=O)(=O)c1ccc(-n2nc(C(=O)N/N=C\c3ccc(F)cc3)cc2-c2ccc(Cl)cc2)cc1 | 84.2%
O=C(COc1ccc(/C=C2\Oc3ccccc3C2=O)cc1)c1ccc(Cl)cc1 | 107%
COc1ccc2c(c1)O/C(=C/c1ccc(OCC(=O)c3ccccc3)cc1)C2=O | 98.1%
Cn1c2c(c3ccc(Cl)c(Cl)c31)C(C#N)C1(CCNCC1)NC2=O (stereo not given) | 72.6%
C[n+]1cc2c3c(ccc2c2ccc4cc5c(cc4c21)OCO5)OCO3 | -67% (active)
O=S(=O)(Nc1cccc(Cl)c1)c1ccc(-c2cnc(C3CC3)o2)cc1 | 29.3%
COc1ccccc1NC(=O)N/C(N)=N/c1nc2ccccc2s1 | 33%
CCN1C(=O)N(CC)C2C1NN=c1s/c(=C\c3cccs3)c(=O)n12 (stereo not given) | 36.4%
Cc1cc(/C=C\c2ccc3ccccc3[n+]2C)c(O)c2ncccc12 | -4.98% (active)
COC(=O)c1c2c(c[n+]([O-])c1C)C(=O)C=CC2=O | 60.4%
COC(=O)c1c2c(c(C)[n+]([O-])c1C)C(=O)C(NCc1ccc(F)c(Cl)c1)=CC2=O | 16.3%
Cc1ccc(-n2nc3c(c(C#N)c2=O)CC(c2ccccc2Cl)C([N+](=O)[O-])=C3O)cc1 (stereo not given) | 101%
O=C(COc1ccc(/C=C2\Oc3ccccc3C2=O)cc1)Nc1nc2c(s1)CCCC2 | 45.1%
CCN(CC)CCCCCCNc1cc(OC)c(Cl)c2cccnc12 | 76.9%
CN(C)CC1=NC2SC=C(c3ccccc3)C2C(=O)N1CC#N (stereo not given) | 102%
Cc1ccc(S(=O)(=O)n2cc(CNc3ccc(N4CCOCC4=O)cc3)c3ccccc32)cc1 | 87.8%
COC(=O)[C@]12CC[C@@H](C)[C@H](C)[C@@H]1C1=CC[C@@H]3[C@@]4(C)C(C=O)=C[C@@](C)(CO)[C@@H]4[C@H](O)C[C@@]3(C)[C@]1(C)CC2 | -17.1% (active)
N#Cc1c(-c2ccccc2)cc(-c2ccc(Nc3nc(Nc4ccc(F)cc4)nc(Nc4ccc(F)cc4)n3)cc2)nc1N | 72.9%
